proKLK7 act: activators of human kallikrein-7 zymogen; P49862; purified proKLK7, EDANS-DABCYL substrate fluorescence; 100% is mature enzyme control, 0% vehicle; activation, % at 7 µM; 370,000 tested, 0.9% active;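 active = activation above the mean of all tested compounds plus 3 SD, computed per campaign excluding outliers beyond control limits, cut at about 13% in these data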
NPR1 activator: GC-A (human) enzyme activation. HEK293 GC-A cells, cGMP TR-FRET, EC30 ANP; 0% at EC30 ANP, 100% saturating ANP. activation, % at 10 µM. 370,000 tested, 0.14% active; in the data active = activation above about 40%
ADAM17 inh: inhibits human ADAM17; P78536; recombinant ADAM17, EDANS/DABCYL FRET peptide cleavage; inhibition, % at 6.95 µM; 370,000 tested, 0.83% active; AID 720648;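 active = inhibition above the mean of compounds lying between control limits plus 3 SD, set per campaign, cut at about 8.5% in these data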;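 note: 0% = DMSO-only wells as the low control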
Target sequence (P78536 215-824 limits assumed): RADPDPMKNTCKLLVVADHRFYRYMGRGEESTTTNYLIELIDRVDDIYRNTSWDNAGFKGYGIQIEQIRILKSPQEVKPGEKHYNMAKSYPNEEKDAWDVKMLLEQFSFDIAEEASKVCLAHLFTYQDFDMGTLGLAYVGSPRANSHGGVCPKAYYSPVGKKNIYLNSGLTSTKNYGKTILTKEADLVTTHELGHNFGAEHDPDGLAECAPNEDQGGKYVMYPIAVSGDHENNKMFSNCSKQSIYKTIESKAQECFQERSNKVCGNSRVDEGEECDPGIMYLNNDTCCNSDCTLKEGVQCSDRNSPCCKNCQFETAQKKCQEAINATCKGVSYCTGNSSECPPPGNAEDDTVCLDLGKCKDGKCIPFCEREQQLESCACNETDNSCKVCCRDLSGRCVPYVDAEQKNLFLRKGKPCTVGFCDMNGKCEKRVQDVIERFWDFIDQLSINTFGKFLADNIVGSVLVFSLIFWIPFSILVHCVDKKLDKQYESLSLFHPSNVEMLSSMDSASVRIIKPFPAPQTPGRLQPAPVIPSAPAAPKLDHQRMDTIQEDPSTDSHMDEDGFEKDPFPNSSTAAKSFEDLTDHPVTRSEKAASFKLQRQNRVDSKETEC
ADAM10 inh: ADAM10 inhibition, QFRET primary screen. AID 720582. inhibition, % at 7 µM. O14672. recombinant ADAM10, EDANS/DABCYL FRET peptide cleavage, 3 h. 370,000 tested, 0.62% active;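 active = inhibition above a per-campaign cutoff equal to the mean of compounds falling between control-based bounds plus 3 SD, cut at about 20% in these data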;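 note: 0% = DMSO wells while the 100% control is not disclosed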
GC-B act: GC-B (human) receptor activation. HEK293-GC-B cells, CNP EC30, cGMP TR-FRET; 0% at EC30 CNP, 100% saturating CNP. activation, % at 10 µM. P20594. 370,000 tested, 0.11% active;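 active = activation at 10 µM reaching about 35% in either raw or pattern-adjusted values, limit read from the data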
KLK7 act conf: confirmation of human kallikrein-7 zymogen activators | shares compounds with proKLK7 act | purified proKLK7, EDANS-DABCYL substrate fluorescence; scaled: vehicle 0, mature enzyme 100 | activation, % at 7 µM | 3,200 tested, 68% active | AID 686949;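 active = activation, as change over the incubation, above the mean of all tested compounds plus 3 SD, cut at about 13% in these data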
EDANS-DABCYL int: fluorescence interference counter-screen for KLK7 activators. shares compounds with proKLK7 act. EDANS-DABCYL substrate fluorescence interference, no enzyme, 4 h; solvent 0%, active enzyme control 100%. activation, % at 7 µM. 3,200 tested, 80% active;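 active = activation above the all-compound mean plus 3 SD, ignoring values outside control-based bounds, cut at about 4.8% in these data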;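 note: value is the 4 h activation minus the activation read at time zero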
K7 EDANS ctr: optically interferes with EDANS-DABCYL fluorescence, kallikrein-7 activator counter-screen; EC50, µM; AID 720493; 250 tested, 20% active; shares compounds with proKLK7 act; EDANS-DABCYL peptide fluorescence interference, no enzyme;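 active = compounds that raise the fluorescence signal in this interference counterscreen, with EC50 at or below 10 µM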;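 note: intact quenched peptide substrate alone read at 355 nm excitation and 520 nm emission; signal is fluorescence gain from T0 to T4 after four hours at room temperature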
Starred values were filed as active, the others as inactive; i = inactive; . = no result shown. Rows were chosen to be rich in hits. Some 2.2% of all compounds tested hit in one or more screens of this group.

SMILES	proKLK7 act	NPR1 activator	ADAM17 inh	ADAM10 inh	GC-B act	KLK7 act conf	EDANS-DABCYL int	others
C=CC[C@@]1(c2ccc(Br)cc2OC)Oc2ccccc2-c2nccnc21	-45	-9	-91	-331	-15	.	.
COCCCNC(=O)C[C@H]1C[C@H](C(=O)N2CCCCC2)[C@@]2(CCc3ccccc3)c3[nH]c4cc(-c5ccco5)ccc4c3CCN2C1=O	22*	-8	-73	-256	-10	-27	-27
O=C(O)c1cc2c(ccc3ccccc32)oc1=O	34*	-6	i	i	-7	41*	42*
CCN(CC(=O)NCc1ccc(F)cc1)C(=O)COc1ccccc1[N+](=O)[O-]	31*	-5	-1	-8	-1	-1	0
CC(C)OC(=O)c1c(N)n(CCCN2CCOCC2)c2nc3ccccc3nc12	28*	2	i	i	0	9	7.4*
COc1ccccc1S(=O)(=O)N(C)C[C@H]1Oc2cc(C#CCC3CCCC3)ccc2S(=O)(=O)N([C@H](C)CO)C[C@H]1C	0	0	1	3	0	.	.
N#Cc1c(-c2cccnc2)cc(-c2ccccc2)nc1N	13*	0	i	i	11	14*	13*
OC1c2cc(Cl)cc(Cl)c2N=C2CCCN21 (configuration not stated)	15*	-4	-122	-441	8	18*	11*	K7 EDANS ctr=i
COc1ccc(OC)c(/C=N/NC(=O)CCc2c(C)n[nH]c2C)c1	17*	2	-320	i	-2	32*	35*
COc1ccc(NC(=S)Nc2ccc3c(c2)c(=O)n(C)n3-c2ccccc2)cc1	42*	2	-297	i	-1	36*	48*
C[C@@H]1ON(C)[C@H]2C[C@H]3c4[nH]c5c(-c6cc(Cl)cc(Cl)c6)cccc5c4CCN3C(=O)[C@@H]12	-2	-4	-14	-57	4	.	.
CCc1cc(=O)oc2cc(OC(C)=O)cc(OC(C)=O)c12	79*	8	i	i	1	486*	534*
CN1CCSc2ccc(C(=O)NCc3cccc(F)c3)cc21	49*	0	i	i	-1	51*	1	K7 EDANS ctr=>70
CC(C)NS(=O)(=O)c1ccc(CCC(=O)NCc2ccc3c(c2)OCO3)cc1	-1	0	-2	-7	2	.	.
CC(C)(C)c1ccc(OCC(=O)NCc2ccco2)cc1	0	2	0	14	2	.	.
CNC(=O)c1ccc(-c2ccc(OC)cc2)s1	50*	3	i	i	-5	56*	66*
CCOC(=O)[C@]12CCCCC/C=C\1N(Cc1ccc(OC)cc1)C(=O)[C@H]2CC(=O)N1CCCC1	1	3	-1	-2	-2	.	.
Cc1ccccc1C(=O)N1CCC(Oc2cccnc2)CC1	0	-1	-4	-5	-3	.	.
Cc1ccc(NC(=O)C2=CC(c3cccs3)=NS(=O)(=O)N2C)cc1	18*	-5	-4	-6	-1	22*	13*	K7 EDANS ctr=i
Cn1c(NC(=O)c2ccccc2)nc(Cc2ccccc2)c1-c1ccccc1	0	1	8	8	3	.	.
CCN(CC)CCNC(=O)c1cc2c(=O)n(C)c3ccccc3c2s1	27*	14	-330	i	2	-10	-18
O=C(N=C1N(Cc2ccccc2)C[C@]2(C=C3CCCCC3n3c(=O)n(-c4ccccc4)c(=O)n32)N1C(=O)OCc1ccccc1)c1ccccc1 (some centres not stated)	0	0	-5	-8	5	.	.
CCN(CC)C(=O)CC[C@H]1CC[C@]2(CCCN(C(=O)c3ccco3)C2)O1	0	5	-3	-10	0	.	.
COc1ccc(S[C@]2(C(=O)N3CCN(c4ncccn4)CC3)CC(=O)N(c3ccc(C#N)cc3)[C@@H]2c2ccc(OC)cc2)cc1	-1	0	6	9	-8	.	.
COc1ccc2c(C)c(CC(=O)N3CCN(C(=O)C4COc5ccccc5O4)CC3)c(=O)oc2c1C (configuration not stated)	-1	2	-366	i	2	.	.
SMILES	proKLK7 act	NPR1 activator	ADAM17 inh	ADAM10 inh	GC-B act	KLK7 act conf	EDANS-DABCYL int	others
CCOC(=O)c1cnn(-c2sc(C(=O)OCC)c(C)c2C(=O)OCC)c1N	18*	2	-9	-31	-2	1	1
CCOC(=O)N1CCN(C(=O)COc2ccc3c(c2)C(=O)CC(C)(C)O3)CC1	31*	2	i	i	2	26*	10*	K7 EDANS ctr=>70
CCC(N=c1cc(-c2ccc(OC)cc2)oc2ccc(C)cc12)C(=O)O (configuration not stated)	36*	2	i	i	-1	61*	72*
O=c1[nH]c(N2CCOCC2)cc2ccccc12	34*	0	-200	i	-3	20*	-7	K7 EDANS ctr=>70
Cc1ccc(NC(=O)c2cccc3c2-c2ccccc2C3=O)c(C)c1	0	-2	1	0	-1	.	.
CC(C)[C@H]1COc2c3ccccc3nn21	0	2	0	1	-3	.	.
CC(C)c1ccc(NC(=O)N2CCc3ccccc3C2)cc1	0	1	1	8	-3	.	.
CC(C)Oc1ccc(CNC(=S)Nc2ccccc2)cc1Cl	0	-2	0	2	-1	.	.
c1ccc(-c2nc(N3CCNCC3)nc3ccccc23)cc1	69*	-27	-153	-490	-13	18*	19*
Cc1cc(C)c2c(n1)nn1c(NCCOCCO)cc(C)nc21	61*	3	i	i	4	78*	80*
CCNC(=O)N1CCC(c2nc3ccccc3s2)CC1	0	-2	0	-11	-7	.	.
Cn1c(=O)c2cc(S(=O)(=O)N3CCN(c4ccc(F)cc4)CC3)ccc2n(C)c1=O	0	-2	3	-4	-6	.	.
CCN1CCN(c2cc(C)c3cc(NC(=S)N4CCN(c5ccccc5F)CC4)ccc3n2)CC1	14*	1	-118	-358	5	1	2
CC(C)(C)c1ccc(OC(=O)Nc2ccc(O)c(C(=O)O)c2)cc1	13*	-4	-64	-135	3	14*	12*
C=CCN1C(=O)[C@@H](CC(=O)NCc2cccs2)[C@]2(C(=O)OC)CCCCC=C12	-1	2	-1	-13	-4	.	.
